Shown are actives, neighbours in structure and some others; about 0.81% of the full set was active somewhere.
TbPYK inhibitor = inhibitors of Trypanosoma brucei pyruvate kinase; Q57TT1; hit rate 0.12% among 410,000; TbPYK enzyme, Kinase-Glo Plus ATP luminescence, 45 min; Potency, µM (highest dose often 76.8 µM), for the others: at the highest dose activity, negative = inhibition, hits mostly inhibitors; note: % is set by controls: 0 for no effect and ±100 for the full control effect; nearly all actives have a fitted effect of over 50% in size
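Luminescence from Kinase-Glo Plus, added after a 45-minute room-temperature reaction, served as the end-point read-out. The enzyme and substrate were preincubated with compound before ADP (130 uM final) initiated turnover. Concentration-effect curves came from normalized qHTS data.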
AMA1-RON2 inh = disrupts binding of P. falciparum AMA1 to RON2; Potency, µM (titrated, usually from 58.2 µM), for the others: at the highest dose activity change, negative = inhibition, actives largely listed as inhibitors; AlphaScreen AMA1-biotinylated RON2 peptide binding; hit rate 0.2% among 360,000;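 note: 0% = vehicle wells and -100% = peptide control; nearly all actives have a fitted effect of over 45% in size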
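AMA1 (3D7) with his tag at 25 nM final met compounds first, then biotinylated RON2 peptide at 25 nM; detection used donor plus acceptor beads, 10 µg/mL apiece, read by AlphaScreen after 30 min at room temperature.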
SARS PLpro yeast = blocks SARS-CoV papain-like protease in a yeast assay; Potency, µM (top dose mostly 32.9 µM), without a hit: at the top dose activity, positive = growth rescue, hits mostly activators; S. cerevisiae expressing SARS-CoV PLpro, growth rescue; hit rate 0.19% among 330,000; calls by dose curve; note: 0% is about no effect; nearly all actives have a fitted effect of over 55% in size
RE007 growth inh = less growth of the S. pombe RE007 Vpr strain. Potency, µM (top dose mostly 92.2 µM), for inactives: top-dose activity change, negative = less growth, hits mostly inhibitors. S. pombe RE007 Vpr strain, BacTiter-Glo ATP luminescence, 24 h. hit rate 0.21% among 360,000; active = well fitted falling curve with a large enough effect; inconclusive = small, poorly fitted or top-dose-only effect; inactive = no such curve, though single readings can be large or run the other way; note: % is set by controls: 0 for no effect and ±100 for the full control effect; nearly all actives have a fitted effect of over 50% in size
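Fission yeast strain RE007, carrying one chromosomally integrated HIV-1 vpr copy, was seeded at OD 0.01 in PMG+AL medium with 23 nL pinned compound. After 24 h at 30 °C and 99% humidity, viability was read by BacTiter-Glo luminescence.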
LmPK inh = blocks Leishmania mexicana pyruvate kinase activity; Q27686; purified LmPK, Kinase-Glo ATP luminescence, 1 h; Potency, µM (highest dose often 57.5 µM), inactives show at the highest dose activity change, negative = inhibition, usual class: inhibitors; hit rate 0.37% among 290,000; note: % is set by controls: 0 for no effect and ±100 for the full control effect
Target sequence (Q27686 whole entry, looked up): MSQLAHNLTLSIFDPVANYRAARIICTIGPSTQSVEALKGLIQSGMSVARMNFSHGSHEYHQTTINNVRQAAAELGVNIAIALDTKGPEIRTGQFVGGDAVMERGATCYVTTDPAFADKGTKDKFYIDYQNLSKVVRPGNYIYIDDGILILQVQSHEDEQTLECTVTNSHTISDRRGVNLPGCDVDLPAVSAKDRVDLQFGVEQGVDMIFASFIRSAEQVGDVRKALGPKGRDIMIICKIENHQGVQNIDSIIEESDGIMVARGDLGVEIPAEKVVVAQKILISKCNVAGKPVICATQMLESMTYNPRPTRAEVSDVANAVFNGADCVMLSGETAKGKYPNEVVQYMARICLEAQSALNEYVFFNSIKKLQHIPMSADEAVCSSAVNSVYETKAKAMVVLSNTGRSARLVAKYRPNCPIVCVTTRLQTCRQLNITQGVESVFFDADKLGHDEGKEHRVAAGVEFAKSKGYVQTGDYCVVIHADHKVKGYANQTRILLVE
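Purified LmPK (0.1 nM) converted ADP (0.1 mM) to ATP with PEP (0.5 mM) in imidazole buffer pH 7.2 with KCl and MgCl2, 1 h at room temperature. ATP was read by Kinase-Glo luminescence; data normalized to uninhibited and no-enzyme controls.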
Numbers without * were called inactive; u = inconclusive; x = not tested or not shown; [ ] = dose if it differs, or a comment. Unless noted, calls come from the whole dose curve; as a rule, active = well fitted curve in the direction sought with a large enough effect; inconclusive = small, poorly fitted or top-dose-only effect, or another doubt; inactive = no such curve, though single readings can be large; an effect the other way counts as inactive or inconclusive. Potency is the fitted concentration of half-maximal effect.

SMILES | TbPYK inhibitor | AMA1-RON2 inh | SARS PLpro yeast | RE007 growth inh | LmPK inh
C/C(=N/NC(=O)c1cccs1)c1c(C)[nH]n(-c2nc3ccccc3s2)c1=O | u | 70% | -68% | u | 20µM*
O=c1c2c(-c3ccccc3)csc2ncn1/N=C/c1ccc(O)c([N+](=O)[O-])c1 | -4% | 1% | -6% | 13% | 3%
O=C(Oc1ccccc1)c1cccc(C(=O)Oc2ccccc2)c1 | 0%[157 µM] | x | x | x | x
CC1CCCC(NC(=O)CSc2ncnc3ccccc23)C1C (configuration not stated) | 0% | 15% | -6% | 8% | x
COc1ccccc1N1CCN(/N=C/C=C/c2ccccc2[N+](=O)[O-])CC1 | -1% | 5.6µM* | 0% | -15% | -6%
COc1cc(/C=N/NC(=O)c2cc(-c3cccn3C)n[nH]2)cc(OC)c1OC | -2% | 13% | 7% | 3% | 2%
CC1CCN(c2nc3ccc(C(=O)NCCCN4CCCCC4C)cc3s2)CC1 (configuration not stated) | -4% | -7% | 0% | -9% | -8%
O=C(COC(=O)c1n[nH]c(=O)c2ccccc12)NC1CCCCC1 | 1% | -7% | 2% | -18% | x
C[C@H]1[C@@H]2Cc3ccc(O)cc3[C@]1(C)CCN2C | -10%[386 µM] | x | x | x | x
CC[n+]1c(/C=C(\C)SC)sc2ccccc21 | -4% | 1% | -2% | -16% | -2%
CCN(CC)c1ccc(/C=N\NC(N)=O)cc1 | -6% | -11% | -19% | -5% | -6%
COCCNC(=O)C1(C)CCN(C(=O)Cc2ccc(OC)c(OC)c2)C1 (configuration not stated) | -3% | -2% | x | -3% | x
CCCC(CCC)C(N)=O | -10% | x | x | x | x
CCc1ccc(CN2CCC(C(=O)Nc3ccc(Oc4ccccc4)nc3)CC2)o1 | -5% | -4% | 2% | 11% | 0%
CCCCCCSc1nnc2c(n1)OC(C)Nc1ccc(Br)cc1-2 (configuration not stated) | -3% | x | x | x | x
O=C1/C(=C/c2cccs2)COc2ccccc21 | -28% | -16% | -24% | u | 14µM*
Nc1ccc2c3c(ccc([N+](=O)[O-])c13)CC2 | -4% | 28µM* | x | u | x
O=C1Nc2ccccc2C(=O)C1(Cl)Cc1ccccc1 (configuration not stated) | 4.5µM* | 2% | -23% | -2% | -1%
Cc1oc(=O)c(NC(=O)c2cccc(Cl)c2)cc1C(=O)c1ccccc1 | u | 10% | -29% | 14µM* | -2%
CCOC(=O)c1cnc(-n2[nH]c(C)cc2=O)[nH]c1=O | -9% | 1.6µM* | 24% | -5% | -9%
c1ccc(C(c2ccccc2)N2CC3(CCNCC3)C2)cc1 | -2% | x | x | x | x
O=[N+]([O-])c1cccc(C=NN2CCCCCC2)c1 | -6% | 18µM* | x | 3% | x
Cc1ccc2c(c1)cc1c(=O)n(CC(=O)NCc3ccco3)nc(C)n12 | 1% | x | x | x | x
COc1ccc(Cl)cc1C(=O)NNC(=O)c1nn(C)c(=O)c2ccccc12 | -10% | 100% | -3% | -13% | x
CN(C)c1ccc(NC(=O)c2ccc(COc3cccc(Cl)c3)o2)cc1 | -8% | 28µM* | -11% | u | 0%
SMILES | TbPYK inhibitor | AMA1-RON2 inh | SARS PLpro yeast | RE007 growth inh | LmPK inh
Nc1ccc2nc(-c3cc(Cl)c(N)c(Cl)c3)[nH]c2c1 | -4% | u | -5% | 1% | 16µM*
S=C(Nc1ccc(Cl)cc1)c1nc2ccccc2s1 | 4% | u | -5% | 2% | -6%
CCOc1ccc2nc(NC(=O)c3ccoc3C)sc2c1 | u | 14% | -16% | 10µM* | 13µM*
Cc1nn2c(-c3ccco3)ccnc2c1-c1ccc(Cl)cc1 | 2% | x | x | x | x
CCCCN(CC)CCCn1cnc2c([nH]c3ccc(Cl)cc32)c1=O | -1% | x | x | x | x
COc1ccc(OC)c(C2CC(=O)N3CN(c4ccccc4)CSC3=C2C#N)c1 (configuration not stated) | 3.5µM* | 15% | 3% | -2% | 18%
Cc1ccccc1OCCCN1C(=O)C(=O)c2cccc(C)c21 | 1% | 16µM* | -39% | u | 0%
COC(=O)c1cc(-c2ccc(C)o2)nc2ccccc12 | 22µM* | -2% | -43% | 11µM* | -13%
Cn1c(-c2c(N)n(C3CCCC3)c3nc4ccccc4nc23)nc2ccccc21 | -9% | 159% | -47% | 7.1µM* | 2%
COc1cc2c(c(OC)c1OC)-c1c(cc3c(c1OC)OCO3)C[C@@H](C)[C@](C)(O)C2 | -8% | x | x | x | x
COc1ccc(NC2=NCC(Cc3ccc(Br)cc3)S2)cc1 (configuration not stated) | -9% | 18µM* | -26% | 5% | 3%
COc1cc(/C=N/Nc2nn3cnnc3c3ccccc23)ccc1O | -18% | 36% | 3% | -15% | 7.9µM*
CC(C)(C)c1ccc(-c2nc(NC(=O)CSc3ncnc4sc5c(c34)CCCC5)ns2)cc1 | -1% | x | x | x | x
CC(=O)/C(N=Nc1ccc(C(=O)O)cc1[N+](=O)[O-])=C(\C)O | -16% | -2% | 0% | -24% | 25µM*
COc1ccc(C2/C=C\CN(Cc3ccc(N(C)C)cc3)CC(=O)N2Cc2ccc(F)cc2)cc1 (configuration not stated) | -2% | 16µM* | -2% | -4% | 3%
N=C1SCC(=O)N1c1ncc(Cc2ccc(F)cc2)s1 | -1% | 123% | -6% | 28µM* | 0%
C=C(C)CSC1=C(C#N)C(c2ccccc2Cl)CC(=O)N1 (configuration not stated) | 13µM* | -20% | 4% | 0% | 4%
Cc1cc2c(cc1C)C(=O)C(Br)=C(N)C2=O | -5% | -8% | x | u | x
Cc1ccc(-c2cc(O)cc3sc(=O)oc23)cc1C | -4% | 3% | -4% | 40µM* | 1%
O=[N+]([O-])c1cnc(Sc2ccncn2)s1 | -1% | 33% | -6% | 1µM* | 4%
O=C(c1ccncc1)N1CCC[C@@]2(CCN(c3ccccc3)C2)C1 | 9% | x | x | x | x
O=C(N/N=C/c1ccccc1)c1cccc2ccccc12 | -8% | 7% | x | 10% | x
CCCC(O)c1nc2ccccc2n1CCCOc1ccc(Cl)cc1 (configuration not stated) | 1% | x | x | x | x

Screening results as filed in PubChem BioAssay.
